Data reported in PubChem BioAssay AID1347383 (Zoeller Lab, School of Medicine, Boston University, 2020).
Activity calls are given as the source filed them.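 Rule for the calls: active = cell survival after UV exposure 2 SD above solvent-only control wells at 10 µM, confirmed on one or two repeats; inactive = the rest.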

Assay: cell survival after pyrene fatty acid photosensitization – ZR-82 cells, Analyticon library, screen 2, phospholipid biosynthesis inhibitor project, primary screen (AID 1347383);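 note: survival reflects blocked phospholipid synthesis cutting uptake of the phototoxic fatty acid; compound and fatty acid exposure 3 h then viability read next day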
Details: ZR-82 CHO cells, pyrene-fatty acid UV killing, CellTiter Blue; at 10 µM; peroxisome-deficient CHO-K1 variant; with DGAT-1, DGAT-2 and ACAT inhibitors
In the case of CC(=O)N[C@@H](C(=O)O[C@H]1CCC(C)(C)[C@@H]2CCC3=C(COC3=O)[C@@]12C)C(C)C, the outcome is reported as “inactive”. For Nc1ccn(C2CC(O)C(CO)O2)c(=O)n1 (stereo not drawn), the outcome was “inactive”. In the case of CC(C)=CCCC1(C)C=Cc2c(c(C)cc3c2[nH]c2ccccc23)O1 (stereo not drawn), the outcome is reported as “inactive”. In the case of O=c1c(O)c(-c2ccc(O)cc2O)oc2cc(O)cc(O)c12, the outcome is reported as “inactive”. With O=C(O)CC(O)(Cc1ccc(O)cc1)C(=O)O (stereo not drawn) the outcome was “inactive”. In the case of C/C=C(/C)C(=O)O[C@@H]1C[C@@H](OC(=O)CC(C)C)C2(C)C3C(=O)C=C(C)C2C3C1(C)C (stereo partly drawn), the outcome is reported as “inactive”. In the case of CCCc1c(C(=O)O)cc2c(c1O)C(=O)c1c(O)cccc1C2=O, the outcome is reported as “inactive”. For CCCCCCCCCCCCCCCCC1C(=O)OC(C)C1OC (stereo not drawn), the outcome was “inactive”. With CC(=O)OC/C(=C/C(=O)O)CC[C@@H]1C(C=O)=CC[C@@H]2C(C)(C)CCC[C@@]12C the outcome was “inactive”. With CCCCCCCCCC(O)CC(CC(CC1CC=CC(=O)O1)OC(C)=O)OC(C)=O (stereo not drawn) the outcome was “inactive”. In the case of CC1(C)CCCC2(C)C(CO)C3CCC2C31 (stereo not drawn), the outcome is reported as “inactive”. For COc1cc(=O)oc(C(C)C(C)O)c1CO (stereo not drawn), the outcome was “inactive”. With CC1(C)C2CC[C@]3(C)C(C(=O)C=C4[C@H]5C[C@@](C)(C(=O)O)CC[C@]5(C)CC[C@]43C)[C@@]2(C)CC[C@@H]1O (stereo partly drawn) the outcome was “inactive”. For Nc1ccccc1CCCCCCCCC(=O)O, the outcome was “inactive”. In the case of CO[C@H]1c2cc(C(C)C)c(O)c(O)c2[C@@]23CCCC(C)(C)C2[C@@H]1OC3=O (stereo partly drawn), the outcome is reported as “inactive”. In the case of O=c1[nH]c2ccccc2c(-c2cccc(O)c2)c1O, the outcome is reported as “inactive”. For CC(C)=CCCC1=CC(=O)OC1O (stereo not drawn), the outcome was “inactive”. For CC(C)c1ccc2c(c1)CCC1C(C)(C(=O)O)CCCC21C (stereo not drawn), the outcome was “inactive”.
